Pyk2 oligo antag: antagonists of Pyk2 self-association, primary screen, Q293 cells, FERM NanoBiT luminescence, HTS | Protein-tyrosine kinase 2-beta (Homo sapiens), Q14289 | z-score (the deposit names both 25 µM and 10 µM) | stronger effect = lower value | hit rate 0.83% among 99,000;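 active = Z-score of -3 or lower, scaled per plate to the spread of control and sample wells; inactive = z-score above -3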;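 also: negative z-score means lost luminescence so less FERM oligomerization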
PostGolgi ctrl: growth inhibition of yeast control strain, primary screen, counter-screen for post-Golgi transport modulator project; inhibition, % at 10 µM; efflux-deficient yeast background strain, growth absorbance A615, 16 h; hit rate 5% among 98,000
Cav3 T inh: Cav3.2 calcium influx blockers – cell-based, Fluo-4 calcium fluorescence, FDSS, MLSMR library, primary screen. Voltage-dependent T-type calcium channel subunit alpha-1H (Homo sapiens), O95180. Cav3.2-expressing cells; stronger effect = lower value. B-score at 10 µM. hit rate 4% among 100,000. AID 449739, 2010;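 active = single-dose well whose peak fluorescence ratio is a statistical outlier from its plate by either plate-standardised score or position-corrected B-score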
PostGolgi yeast: phenotypic screen on post-Golgi transport, primary screen; AID 739, 2007; post-Golgi transport phenotypic cell assay; hit rate 0.9% among 98,000; inhibition, % at 10 µM;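 also: yeast cells grown in 1536-well plates; yeast grown about 18 h at 30C before absorbance read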
* hit, by the source's call; nt = no result given. Hits are enriched below; roughly 8% of the tested compounds scored in any of these assays. Rule as the data show it, unless noted: active = inhibition above about 30%; inactive = the rest.

SMILES | Pyk2 oligo antag | PostGolgi ctrl | Cav3 T inh | PostGolgi yeast
COc1ccc2[nH]cc(C3N4CC5(C)CN3CC(C)(C4)C5=O)c2c1 (configuration not stated) | 0.75 | -3 | 0.25 | -9
COc1ccc(Cl)cc1NC(=O)C(C)N1CCN(C/C=C/c2ccccc2)CC1 (configuration not stated) | -0.05 | 19 | 1.7 | 65*
O=C(COc1ccccc1Cl)N1CCN(c2ccc([N+](=O)[O-])c(N3CCOCC3)c2)CC1 | -1.4 | 14 | -0.58 | -9
COc1ccccc1/C=N/NC(=Nc1ccc(C)cc1)c1nc2ccccc2s1 | nt | 21 | -0.6 | -2
CCOC(=O)C1=C(c2ccccc2)NC(SCC(=O)Nc2ccccc2C)=C(C#N)C1c1ccco1 (configuration not stated) | -3.7* | 2 | -7.4* | -5
O=C(CN1C(=O)CSc2ccccc21)NCCC1=CCCCC1 | -0.02 | 10 | nt | 7
Cn1c(NCc2ccccc2)nc2c1c(=O)n(Cc1ccc(Br)cc1)c(=O)n2C | -0.69 | 21 | -0.0075 | 2
CCCN1/C(=C2/SC(=S)N(CC)C2=O)C=Cc2ccccc21 | -3.1* | 14 | 0.19 | -6
COC(=O)CNC(c1ccccc1)c1cc(Br)ccc1NC(=O)OCc1ccccc1 (configuration not stated) | -2.2 | 9 | -9.4* | -6
CC(C)CC(NS(=O)(=O)c1ccc2c(c1)oc(=O)n2C)C(=O)NCc1cccnc1 (configuration not stated) | nt | 3 | 0.57 | -20
COc1cccc(CNc2ncc(Br)cc2Br)c1O | -0.66 | 9 | -0.071 | 5
Cc1ccc(F)cc1NC(=O)c1c(-c2ccccc2)noc1C | nt | 15 | -2.7 | -7
O=C(CC(NS(=O)(=O)c1ccc(Cl)cc1)c1ccco1)N1CCc2ccccc21 (configuration not stated) | -0.62 | 19 | -4.3* | 3
CC(O)CNc1nc2ccccc2n1-c1ncnc2sc3c(c12)CCC3 (configuration not stated) | 0.48 | 12 | -6.4* | -3
Cn1c(Cl)cnc1C1CC(=O)c2cc(Cl)ccc2O1 (configuration not stated) | -0.42 | 38* | 0.049 | -2
CCc1nc2ccccc2c(C(=O)OCC(=O)Nc2ccc(S(=O)(=O)N3CCOCC3)cc2)c1C | -4.4* | 29 | -0.32 | -6
CCC(C)(C(=O)NC1CCCC1)N(Cc1ccco1)C(=O)c1ccc2c(c1)OCO2 (configuration not stated) | 0.37 | 9 | -3.6* | -3
CCOC(=O)c1ccc(N2C(=O)c3n[nH]c(C)c3C2c2ccc(OC)cc2)cc1 (configuration not stated) | -2.8 | 5 | -0.17 | 1
CCOC(=O)c1nnc(-c2cccs2)nc1NC(C)C | -2 | 9 | -0.0012 | 14
CN(Cc1ccccc1)c1nc2c(c(=O)[nH]c(=O)n2C)n1CCOc1ccccc1 | -0.83 | 29 | -4.8* | -8
COc1cccc(Oc2cnc(N)nc2-c2ccc(OC)cc2O)c1 | -3.9* | 6 | -3.9 | -1
C=CCc1ccc(OCCCCN2CC(C)OC(C)C2)c(OC)c1 (configuration not stated) | 0.75 | 43* | -0.62 | 97*
Cc1nnc(SCC(=O)N(Cc2ccccc2)C(C)C)n1-c1ccccc1 | 0.45 | 18 | 1.7 | -3
c1ccc(-c2nc3nc4ccccc4nc3n2Cc2ccco2)cc1 | 0.33 | 32* | -2.3 | -10
CCN(CC)S(=O)(=O)c1ccc2oc(Nc3ccc4c(c3)OCCO4)nc2c1 | -3.5* | 5 | -0.2 | 2
SMILES | Pyk2 oligo antag | PostGolgi ctrl | Cav3 T inh | PostGolgi yeast
CSc1nnc(-c2sc3cc(Cl)ccc3c2Cl)n1C | -0.02 | 20 | -1.7 | 5
CCCn1c(SCC(N)=O)nc2c(c1=O)C1(CCCC1)Cc1ccccc1-2 | -2 | 44* | nt | 3
O=C(O)C1=C[C@@H](c2coc3ccccc3c2=O)C[C@@H](OCCCCO)O1 | nt | nt | 0.36 | nt
Cc1cc(NC(=O)CSc2nnc(-c3ccncc3)n2N)ccc1Br | -1.2 | -2 | -0.0054 | 14
Cc1cccc(NC(=O)CSc2nc3ccc(N4C(=O)c5ccccc5C4=O)cc3s2)c1C | -0.3 | 3 | -0.34 | 3
COc1cccc(-n2cnc3scc(-c4cccs4)c3c2=O)c1 | 0.08 | 1 | nt | -3
CCOc1ccc(OCc2ccc(C(=O)N3CCc4ccccc4C3)o2)cc1 | -0.18 | 14 | -2.8* | -11
COc1ccccc1OCc1nnc(SCC(=O)c2cc(Cl)ccc2OC)o1 | 0.15 | 32* | -0.63 | 10
O=C(NC1CCCC1)C(c1ccccc1)N(Cc1ccc2c(c1)OCO2)C(=O)Cc1cccs1 (configuration not stated) | -3.1* | nt | -5.9* | nt
CN(Cc1nc(-c2ccncc2)no1)S(=O)(=O)c1ccc(Br)cc1 | 0.57 | 31* | -1.3 | -7
Cc1cc(C)c2cc(C(c3nnnn3C3CCCC3)N3CCOCC3)c(=O)[nH]c2c1 (configuration not stated) | 1.7 | 4 | 1.9 | -1
c1ccc(N(c2ccccc2)c2nc(N3CCCC3)nc(-n3ccnc3)n2)cc1 | -1.3 | 32* | nt | 2
O=C(C1CCN(S(=O)(=O)c2cccc3cccnc23)CC1)N1CCN(c2ccc(Cl)cc2)CC1 | nt | 17 | -0.02 | -1
Cc1cc(C)n(C(=O)C23CC4CC(CC(C4)C2)C3)n1 | nt | -1 | -5.6* | -12
Cc1nn(Cc2ccc(Cl)cc2)c(C)c1NC(=O)c1cc(-c2ccco2)on1 | -0.12 | 10 | nt | -4
CSc1cccc(NC(=O)/C=C/c2ccccc2)c1 | -0.47 | -1 | -6.3* | -9
COc1ccc(OC)c(NC(=O)CSc2ncnc3c2cnn3-c2ccccc2Cl)c1 | -2.3 | nt | -1.9 | nt
COc1cccc(=O)c2c(C)n(-c3cc(C)cc(C)c3)c(C)c12 | -1.1 | 47* | -5.1* | 20
CN1C(=O)/C(=C2/C=Cc3ccccc3N2CCCS(=O)(=O)O)SC1=S | -2.1 | -2 | nt | 4
O=C(Nc1ccc2c(c1)OCO2)C(c1ccc(Cl)cc1)N1CCC2(CC1)OCCO2 (configuration not stated) | -1.3 | 18 | -6.7* | 1
O=C(CCCSc1ccccc1)Nc1nc(-c2ccccn2)cs1 | 0 | 8 | -6.3* | 8
O=C(CN1C(=O)NC2(CCCCCCC2)C1=O)N1CCc2ccccc2C1 | 0.39 | 30 | 0.96 | 1
O=C(CSc1nnc2scc(-c3ccccc3)n12)Nc1ccc2c(c1)OCCO2 | -1.6 | 37* | -1.1 | 1
COc1ccc(C2C(C(=O)c3ccco3)=C(O)C(=O)N2Cc2cccnc2)cc1OC (configuration not stated) | 0.41 | 34* | 0.26 | 6
COc1cc(-c2nc3cnccn3c2Nc2ccccc2)ccc1O | nt | 20 | -0.29 | 7
SMILES | Pyk2 oligo antag | PostGolgi ctrl | Cav3 T inh | PostGolgi yeast
Cc1cc(C)c(C)c(S(=O)(=O)NCC(=O)N2CCCC2)c1C | 0.42 | 1 | 0.81 | 23
Cc1ccccc1N(CC(=O)N/N=C/c1ccc(N(C)C)cc1)C(=O)c1ccccc1 | -0.95 | 2 | -4.5* | 9
CC1CN(CCCOc2ccccc2[N+](=O)[O-])CC(C)O1 (configuration not stated) | -0.23 | 2 | 1.4 | 4
CCCCNc1nc(-c2ccccc2)c(C(=O)OCC)cc1C#N | -0.7 | 23 | -4.2 | 0
C(=C\c1ccccc1)/CSc1nnc(-c2ccccn2)n1Cc1ccco1 | -0.71 | 45* | -5.5* | 2
CCn1c2ccccc2c2nnc(SCC(=O)c3ccccc3)nc21 | -0.46 | 6 | 0.11 | -1
Cc1nc2cc(-c3ccccc3)nn2c(C)c1CCC(=O)N1CCN(c2ccccc2)CC1 | nt | 45* | -6* | 0

Screening results deposited in PubChem BioAssay by several laboratories.
